Compound activity from PubChem BioAssay.
MITF inh: MITF inhibitors, primary screen, biochemical, AlphaScreen, human; 650,000 tested, 0.91% active; AlphaScreen MITF homodimerization, bead proximity signal; inhibition, % at 2.6 µM; Microphthalmia-associated transcription factor (Homo sapiens), O75030; in the data active = inhibition above about 50%;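 also: 0% = vehicle wells with protein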
TEAD-YAP inh: TEAD-YAP interaction inhibition, primary screen, TEAD-YAP interaction inhibitor project, luminescence, HEK-TIYL cells; TEAD-Gal4/YAP UAS-luciferase luminescence; inhibition, % at 9.12 µM; 640,000 tested, 1.4% active; AID 1259422, 2018; in the data active = inhibition above about 32%;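 also: 0% = median of test compound wells and 100% = reference inhibitor wells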
GPR151 activ: activators of human GPR151, primary screen, cell-based, PathHunter beta-arrestin, luminescence; 650,000 tested, 1% active; G-protein coupled receptor 151 (Homo sapiens), Q8TDV0; activation, % at 11.2 µM; PathHunter beta-arrestin GPR151 cells; AID 1508602, 2020; in the data active = activation above about 4.9%;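 also: 0% = median of compound wells and 100% = cells with positive control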
FBW7 activator: FBW7 E3 ligase activators, primary screen, biochemical, AlphaScreen, human; normalized activity (activation), % at 26.1 µM; AlphaScreen FBW7–phospho-cyclin E peptide binding, activator screen; F-box/WD repeat-containing protein 7 (Homo sapiens), Q969H0; 650,000 tested, 0.13% active; in the data active = normalized activity above about 1.9%;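 also: purified mutant Fbw7 with reduced substrate affinity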
MITF confirm: MITF inhibitors, retest of hits, confirmation, biochemical, AlphaScreen, triplicate. shares compounds with MITF inh. AlphaScreen MITF homodimerization, biotin/His-MITF beads. inhibition, % at 2.6 µM. 4,700 tested, 16% active. AID 1259372, 2018;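 active = inhibition above a cutoff derived from the DMSO control wells, cut at about 28% in these data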;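 also: 0% = MITF dimer wells with DMSO only; inhibitors lower the bead chemiluminescence by keeping MITF from dimerizing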
AS interf DR: AlphaScreen optical interference compounds, dose response, counter-screen, biochemical, HTS; shares compounds with MITF inh; AlphaScreen optical interference counterscreen, cell-free; IC50, µM; 480 tested, 6% active; call rule not given here
AlphaScreen intf2: AlphaScreen optical interference compounds, counter-screen for MITF inhibitor project, biochemical, triplicate; shares compounds with MITF inh; LysRS AlphaScreen counterscreen, signal interference; inhibition, % at 2.6 µM; 4,700 tested, 7.6% active; AID 1259376, 2018;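 active = inhibition above a cutoff derived from the DMSO control wells, cut at about 30% in these data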
GPR151 conf act: GPR151 activators, triplicate retest, confirmation, cell-based, PathHunter beta-arrestin, luminescence | shares compounds with GPR151 activ | GPR151 PathHunter beta-arrestin cells, 90 min; % of EA-reagent control over plate median | activation, % at 11.2 µM | 6,700 tested, under 10 active | AID 1508609, 2020;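 active = mean percent activation across replicates above the confirmation screen cutoff of 4.91%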
GPR119 ag: GPR119 activators in beta-arrestin cells, counter-screen for GPR151 activator project, cell-based, PathHunter beta-arrestin, luminescence, triplicate | 6,700 tested, 0.3% active | activation, % at 11.2 µM | AID 1508611, 2020 | 90 min; 0 = compound-well median, 100 = enzyme-acceptor control | shares compounds with GPR151 activ;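 active = mean percent activation in the counterscreen above 29.09%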;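 also: counterscreen on off-target GPR119 to flag nonselective hits from the GPR151 activator screen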
Target sequence (Q8TDV5 whole entry, looked up): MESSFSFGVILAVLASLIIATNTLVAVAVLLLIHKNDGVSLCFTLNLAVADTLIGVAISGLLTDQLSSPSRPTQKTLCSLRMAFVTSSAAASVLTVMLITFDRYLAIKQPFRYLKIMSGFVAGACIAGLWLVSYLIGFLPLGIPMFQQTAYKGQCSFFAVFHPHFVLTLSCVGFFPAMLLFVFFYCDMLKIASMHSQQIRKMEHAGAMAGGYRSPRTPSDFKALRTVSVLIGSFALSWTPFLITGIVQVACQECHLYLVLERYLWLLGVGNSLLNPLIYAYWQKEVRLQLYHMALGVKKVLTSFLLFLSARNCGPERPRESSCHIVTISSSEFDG
An asterisk follows results filed as active; . = no result shown. Sampled rows, rich in hits. Any-hit rate of the full collection: about 3.5%.

SMILES | MITF inh | TEAD-YAP inh | GPR151 activ | FBW7 activator | GPR151 conf act | GPR119 ag | others
C#CCOC(=O)CCCNc1ccc([N+](=O)[O-])cc1[N+](=O)[O-] | 15 | 1 | 5.6* | 0 | -1 | 7
CCOC(=O)C1=C(C)NC(SCC(=O)Nc2cc(C)on2)=C(C#N)C1c1cccs1 (configuration not stated) | 9 | 16 | 5.8* | 0 | -1 | -8
COc1ccccc1C(=O)Nc1cc(-c2cccs2)nn1CCO | 5 | 9 | 1 | 0 | . | .
O=C1CCCN1CCCNc1nc(Nc2ccc(C(F)(F)F)cc2)nc2c1ncn2-c1ccsc1 | 5 | 12 | 0 | 0 | . | .
O=C(CN1C(=O)/C(=C/c2ccccc2)Sc2ccccc21)NCc1ccc2c(c1)OCO2 | -2 | -1 | 9.0* | 0 | 0 | -1
O=C(CC(NCc1ccccc1)C(=O)O)Nc1cc(Cl)ccc1Cl (configuration not stated) | 0 | 1 | 7.2* | 0 | 0 | 14
O=C(c1cc(COc2ccc3ncccc3c2)on1)N1CCCC(O)C1 (configuration not stated) | 5 | 10 | 0 | 0 | . | .
O=C(c1ccoc1)N1CCOc2ccc(CN3CCN(c4ccccc4)CC3)cc2C1 | 9 | 1 | 0 | 0 | . | .
Cc1c(C(C)NC(=O)CCc2nc(-c3ccccc3)no2)cnn1-c1ccccn1 (configuration not stated) | 11 | -20 | -1 | 0 | . | .
COc1ccc(C(=O)NC2CC2)cc1OC1CCN(C2CCCCCC2)CC1 | 3 | 0 | 0 | 0 | . | .
COc1cccc(-n2c(SCC(=O)N3CCc4ccccc43)nnc2-c2ccncc2)c1 | 5 | 11 | 6.4* | 0 | 0 | -1
CC(C)OC(=O)c1cccc(C(=O)Oc2ccc(Br)cc2)n1 | 8 | 13 | 6.7* | 0 | -1 | -8
CCN1CCN(CCOc2ccc(C)cc2OC)CC1 | 76* | 4 | 5.8* | 0 | 0 | -2 | MITF confirm=15;AlphaScreen intf2=19
O=C(NCc1cccnc1)/C(=C/c1cn(-c2ccccc2)nc1-c1ccc(Br)cc1)NC(=O)c1ccccc1 | 25 | 1 | 0 | 1 | . | .
Cc1ccc(-n2c(=O)c3oc4ccccc4c3n(CC(N)=O)c2=O)cc1 | 54* | -4 | 5.5* | 0 | 0 | -5 | MITF confirm=11;AlphaScreen intf2=12
Cc1ccc(OCCOc2ccc([N+](=O)[O-])cc2/C=C2\SC(N)=NC2=O)cc1 | 3 | -5 | -1 | 0 | . | .
Cc1ccc(CNC(=O)CN(Cc2ccccc2)S(=O)(=O)c2ccccc2)cc1 | 12 | 5 | -1 | 0 | . | .
O=C(c1ccncc1)N1CCN(Cc2ccc(Br)cc2)CC1 | 77* | 2 | 10* | 0 | 1 | 16 | MITF confirm=6;AlphaScreen intf2=22
Cc1ccc(-c2n[nH]c(C(C)NC(=O)N3CCOCC3)n2)cc1 (configuration not stated) | 3 | 10 | -2 | 1 | . | .
CC(C)(C)C(=O)CSc1nc2cc(C(=O)Nc3cccc(Cl)c3)ccc2c(=O)n1C1CCCCC1 | 6 | 5 | 1 | 0 | . | .
Cc1cc(N2CCCC2=O)cc(C)c1S(=O)(=O)NCCc1c(C)[nH]c2ccccc12 | -19 | 1 | -1 | 0 | . | .
O=C(N/N=C\c1cc(Br)ccc1F)c1ccc(=O)[nH]n1 | -6 | -11 | 1 | 0 | . | .
COC(=O)CCC(=O)Nc1ccc(OC)c(Cl)c1 | -2 | 6 | 6.0* | 0 | 0 | 12
CCOC(=O)C1=C(C)NC(=O)NC1c1cc2ccc(C)cc2[nH]c1=O (configuration not stated) | 0 | -5 | 1 | 0 | . | .
COc1cccc(CSc2nncn3c2cc2occc23)c1 | 14 | -2 | -1 | 0 | . | .
SMILES | MITF inh | TEAD-YAP inh | GPR151 activ | FBW7 activator | GPR151 conf act | GPR119 ag | others
Cc1ccc2c(c1)C(=C(C#N)C#N)C=C(c1cccs1)O2 | 1 | -9 | 5.3* | 0 | 0 | 10
CCOc1cc(/C=C2\N=C(c3cccc(C)c3)OC2=O)ccc1OC(C)=O | 1 | 2 | 0 | 0 | . | .
O=S(=O)(c1ccc(Br)cc1Br)N1CCOCC1 | -2 | -3 | 5.1* | 0 | 0 | -7
COc1ccc(CNc2ncnc3c2cnn3-c2cccc(C)c2)cc1 | 5 | -12 | 5.2* | 0 | 0 | -5
COC(=O)c1nn(-c2ccccc2)nc1N | -3 | -6 | -5 | 0 | . | .
O=C(CSc1nc2ccsc2c(=O)n1Cc1ccccc1)NCCC1=CCCCC1 | 5 | -7 | 8.7* | 0 | 1 | 4
CCCNC(=O)c1cccc(-c2ccc(N3CCN(C)CC3)cc2)n1 | -3 | -16 | 1 | 0 | . | .
Cc1c(C(=O)CSc2ccc(F)cc2F)sc2ncnn12 | 10 | -8 | 5.9* | 0 | 0 | 7
COc1ccc(C2C(C(=O)OCC(C)=O)CCC(=O)N2c2ccc(C)cc2)cc1OC (configuration not stated) | 0 | 8 | 2 | 0 | . | .
CCN1/C(=C/c2ccc3cc(OC)ccc3[n+]2CC)Sc2ccc(C3CCCCC3)cc21 | 24 | 88* | 9.3* | -1 | -1 | -3
Cc1ccc(OCCOCCN2CCCCC2)c([N+](=O)[O-])c1 | 77* | 4 | 7.6* | 0 | -1 | -12 | MITF confirm=12;AlphaScreen intf2=14
CC1CCN(Cc2ccccc2CO)CC1 | -1 | -8 | 0 | 0 | . | .
Cc1ccc(N2C(=O)c3ccc([N+](=O)[O-])cc3C2=O)cc1Cl | 6 | 14 | 0 | 0 | . | .
CC1CN(CCCOc2cc(Cl)ccc2Cl)CC(C)O1 (configuration not stated) | 67* | 2 | 8.0* | 0 | 0 | -9 | MITF confirm=2;AlphaScreen intf2=15
O=C1Nc2ccc3ccccc3c2C(c2ccccc2)N1 (configuration not stated) | 1 | 16 | 9.1* | 1 | -1 | -13
O=C1N[C@@H](COCc2ccccc2)C(=O)N2CCN(C(=O)NCc3ccccc3)C[C@H]12 | 75* | 6 | 7.7* | 0 | 0 | 11 | MITF confirm=72*;AS interf DR=>6.5;AlphaScreen intf2=-3
